# In PubChem BioAssay AID492956 (The Scripps Research Institute Molecular Screening Center, 2010):
# About 3,300 (0.97%) of roughly 340,000 compounds were called active.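 How the source made its calls: active means inhibition above the mean over all tested compounds plus 3 SD (cut at about 30% in these data); inactive means the rest.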 The list comes from a sample in which actives are over-represented; it also holds similar structures and randomly drawn compounds. Non-standard residues stand in square brackets, D forms with d. Residues, ends and D or L forms follow the SMILES beside them. ξ: configuration not given here. *: point of attachment. Cbz = O=C(OCc1ccccc1)*; ξL = CC(C)CC(N)C(=O)O; ξP = O=C(O)C1CCCN1
# Molecular target: Platelet-activating factor acetylhydrolase 2, cytoplasmic (Homo sapiens) (UniProt Q99487)
# Test: PAFAH2 enzyme inhibitors, primary screen, biochemical, fluorescence polarization, human (AID 492956);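 further: inhibitors block probe labeling of enzyme so polarization drops; 0% = enzyme with DMSO and 100% = wells lacking PAFAH2 protein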
# Conditions: recombinant PAFAH2, FP-rhodamine activity probe, at 3.39 µM, hits give high values
row,Structure (SMILES),inhibition
1,NC(=O)C1CCN(Cc2nc3c(Br)cc(Br)cc3c(=O)[nH]2)CC1,-2.66% (inactive)
2,COCCCn1c(SCC(=O)Nc2oc(C)c3c(C)n[nH]c(=O)c23)nc2sc3c(c2c1=O)CCC3,-2.08% (inactive)
3,O=c1c2c(nc3cc(-c4cccc(Cl)c4)[nH]n13)CCCC2,2.97% (inactive)
4,CN(C)C(CNC(=O)CCCOc1ccccc1)c1ccco1 (stereo not given),1.39% (inactive)
5,O=[N+]([O-])c1ccc(N2CCOCC2)cc1,6.57% (inactive)
6,CCOC(=O)C1CCCN(Cc2nc(N)nc(Nc3ccc(C)cc3)n2)C1 (stereo not given),3.45% (inactive)
7,O=C(NCCNc1ccc([N+](=O)[O-])cc1)c1cccc2c(Br)cccc12,2.72% (inactive)
8,CCCCCN1CC(O)=C(c2nc(-c3ccc(Cl)cc3)cs2)C1=N,-0.6% (inactive)
9,Cc1ccc(-c2nn(-c3ccc(F)cc3)cc2C(=O)NCC(c2cccs2)N2CCOCC2)cc1 (stereo not given),3.21% (inactive)
10,CC(=O)Nc1cccc(C(=O)OCC(=O)c2ccc3c(c2)OCO3)c1,-2.44% (inactive)
11,O=C(/C=C/c1cccs1)c1cc(Cl)ccc1OC(=O)N1CCOCC1,72.8% (active)
12,O=C(NC1=CC(=O)c2ccccc2C1=O)c1ccccc1,45.2% (active)
13,CCOC(=O)c1oc2c(CN3CCN(CCO)CC3)c(O)c(CC)cc2c(=O)c1-c1nc2ccccc2s1,-4.68% (inactive)
14,CCOC(=O)C1C(=O)OC2(CCCC2)C1C(=O)OCC (stereo not given),-3.56% (inactive)
15,Oc1ccccc1C1=NN(c2ccccc2)C(c2ccccc2)C1 (stereo not given),2.45% (inactive)
16,CC(=O)Oc1ccc(-c2nc3c(C)cccc3c(=O)o2)cc1,40.7% (active)
17,CCN(CC)c1ccc(NC(=O)CCc2nnc3ccc(N4CCCCC4)nn23)c(C)c1,1.19% (inactive)
18,O=C(c1ccc(=O)[nH]c1)N(Cc1ccco1)C1(C(=O)NC2CCCCC2)CCCCC1,-0.52% (inactive)
19,O=C(COc1ccccc1)Nc1ccc(F)cc1,-4.21% (inactive)
20,O=C(Nc1ccc(N2CCOCC2)cc1)c1ccc(-c2ccccc2[N+](=O)[O-])o1,-11.3% (inactive)
21,COc1cc(NC(=O)COC(=O)c2ccc([N+](=O)[O-])s2)cc(OC)c1OC,36.9% (active)
22,Cc1ccc(C(=O)OCC(=O)N2CCCCCC2)cc1S(=O)(=O)N1CCOCC1,10.7% (inactive)
23,CN1CCC(OC(=O)COc2ccc(Cl)cc2Cl)CC1,-2.95% (inactive)

row,Structure (SMILES),inhibition
1,NC(=O)c1ccc(NC(=O)COC(=O)c2ccc([N+](=O)[O-])cc2)cc1,0.64% (inactive)
2,Cc1ccc(Cc2nnc(SCC(=O)Nc3ccccc3C)[nH]c2=O)cc1,6.57% (inactive)
3,COc1ccc(C(=O)COC(=O)c2nn(C)c(=O)c3ccccc23)c(OC)c1,1.19% (inactive)
4,CCOC(=O)CCCN1CC(O)=C(c2nc3ccccc3s2)C1=N,34.8% (active)
5,O=C(COC(=O)C1CCCCC1)Nc1ccc([N+](=O)[O-])cc1,59.7% (active)
6,CCN1CCN(c2ccc(S(=O)(=O)N3CCCCC3)cc2NC(=O)Cc2c(Cl)cccc2Cl)CC1,12.9% (inactive)
7,O=C(Oc1cccc(NC2=NS(=O)(=O)c3ccccc32)c1)c1ccncc1,-0.09% (inactive)
8,CCCCn1c(N)c(N(Cc2ccccc2OC)C(=O)COc2cc(C)ccc2Cl)c(=O)[nH]c1=O,-1.09% (inactive)
9,CC1CCc2sc(C(=O)N/N=C/C3CCCCC3)cc2C1 (stereo not given),0.32% (inactive)
10,O=C(CC1Sc2ccccc2NC1=O)NNc1ccc(Cl)c(Cl)c1 (stereo not given),6.55% (inactive)
11,COC(=O)CNc1nc(Cl)nc(N2CCC(C)CC2)n1,-3.76% (inactive)
12,CCOC(=O)c1c(C)[nH]c2c1-c1ccccc1C(=O)C2=O,53.9% (active)
13,Cc1nc(N)nc(Cl)c1CCC1OCCO1,-3.02% (inactive)
14,O=C(NCN1CCN(CCO)CC1)c1cnccn1,-3.5% (inactive)
15,O=c1[nH]c(/C=C/c2cccc(Br)c2)nc2ccccc12,6.48% (inactive)
16,O=C(C1CCN(Cc2ccc(Cl)cc2)CC1)N1CCN(Cc2ccc3c(c2)OCO3)CC1,2.96% (inactive)
17,OC(CNC1CCCC1)COc1ccc(F)cc1 (stereo not given),-6.14% (inactive)
18,O=C(/C=C/c1ccccc1[N+](=O)[O-])OCC(=O)N1CCCC1,7.52% (inactive)
19,Cc1noc(/C=C/c2ccco2)c1S(=O)(=O)N1CCC(C(=O)N2CCc3ccccc32)CC1,-7.75% (inactive)
20,CC(C)CC(NC(=O)C1CCCN1C(=O)[C@@H](C)NC(=O)OCc1ccccc1)C(=O)NCC(N)=O (stereo not given in full) (Cbz-[dA][ξP][ξL]G-NH2),3.95% (inactive)
21,O=C(/C=C/c1ccc([N+](=O)[O-])o1)NNC(=O)c1ccc(F)cc1,39.5% (active)
22,Oc1ccc2ccc3cccc[n+]3c2c1,9.81% (inactive)
23,Cc1cccc(NS(=O)(=O)c2ccc(C(=O)NCC(C)(C)N3CCOCC3)cc2)c1C,-5.69% (inactive)

row,Structure (SMILES),inhibition
1,C=CCN1C2CCCC1CC(NC(=S)Nc1cccc(OC)c1)C2 (stereo not given),1.32% (inactive)
2,O=C(COC(=O)c1ccccc1C(=O)c1ccccc1)c1ccco1,43% (active)
3,COc1ccc(/C=C/C(=O)OCC(=O)NC2CCCCCC2)cc1OC,87.4% (active)
4,CCCCN1Cc2c(nc3cc(-c4ccccc4)[nH]n3c2=O)C1=O,40.2% (active)
5,NNC(=O)C1CC(O)CN1S(=O)(=O)c1ccc(Cl)cc1 (stereo not given),-7.58% (inactive)
6,O=S(=O)(O)c1cc2onnc2c2ccccc12,18.2% (inactive)
7,CCn1c(Cc2ccc(OC)cc2)nnc1SCC(=O)Nc1ccc(N2CCOCC2)cc1,-3.23% (inactive)
8,Cc1cnc(NC(=O)c2ccccn2)s1,13.5% (inactive)
9,COc1cccc(NC(=O)COC(=O)c2ccc3ccccc3n2)c1,-5.69% (inactive)
10,Clc1ccccc1CSc1nnc(-c2ccco2)c(-c2ccco2)n1,62.2% (active)
11,O=C1C=C(NS(=O)(=O)c2ccccc2)C(=O)c2ccccc21,5.32% (inactive)
12,COCCCn1c(Cc2csc(Nc3cccc(Cl)c3)n2)nnc1SCC(=O)OC1CCCCC1,0.44% (inactive)
13,COC(=O)c1sc(-c2ccc(C(C)(C)C)cc2)cc1NC(=O)/C=C/C(=O)O,-3.2% (inactive)
14,CCOc1cc(-c2conc2N)cc(OCC)c1OCC,-0.29% (inactive)
15,COc1ccc(CNC(=O)[C@@H]2CC=C[C@@H]3CCN(C4CC4)C(=O)[C@@H]32)cc1,-6.96% (inactive)
16,O=C1C2C3C=CC(C3)C2C(=O)N1c1ncc([N+](=O)[O-])s1 (stereo not given),3.52% (inactive)
17,S=c1[nH]nc(/C=C/c2ccccc2)o1,-11.5% (inactive)
18,O=C(COC(=O)/C=C/c1cccs1)NC1CCCCC1,80.5% (active)
19,CCCCCn1c(=O)[nH]c2cc(C(=O)NCCCN3CCCCC3C)ccc2c1=O (stereo not given),-5.12% (inactive)
20,COC(=O)CCSc1nccn1Cc1ccccc1,3.07% (inactive)
21,O=C(NCc1ccc(F)cc1)C(c1ccccc1)N(C(=O)c1csnn1)C1CC1 (stereo not given),2.95% (inactive)
22,O=C(NC1CCCCC1)n1c(=O)oc2cc(S(=O)(=O)N3CCCCC3)ccc21,-3.36% (inactive)
23,O=C(COC(=O)CNC(=O)C1CCCCC1)Nc1cccc(F)c1,-0.43% (inactive)

row,Structure (SMILES),inhibition
1,COC(=O)C1=C(C(=O)OC)C(c2cc([N+](=O)[O-])ccc2O)c2sc(=O)[nH]c2S1 (stereo not given),11.7% (inactive)
2,O=C(COC(=O)c1ccc2c(c1)OCCO2)NCc1ccccc1Cl,85.4% (active)
3,O/N=C(\C[n+]1ccccc1)c1ccc(Br)cc1,-4.24% (inactive)
4,CC1=C(C)CC(C(=O)NNC(=O)c2ccccc2O)C(C(=O)O)C1 (stereo not given),-2.13% (inactive)
5,CN(C(=O)c1c(Cl)cnn1C)C12CC3CC(CC(C3)C1)C2,1.24% (inactive)
6,Cc1[nH]c(C)c(S(=O)(=O)N2CCN(c3cccc(C(F)(F)F)c3)CC2)c1C(=O)N1CCCCC1,8.89% (inactive)
7,O=CN1CCN(C(=O)c2ccc(Br)o2)CC1,0.55% (inactive)
8,COc1ccc(Nc2nc(N)nc(CSC(=S)N3CCC(C)CC3)n2)cc1,5.5% (inactive)
9,Cc1ccc(NC(=S)Nc2ncccc2C)c(C)c1,-4.32% (inactive)
10,O=C(NCc1cc(C(F)(F)F)cc(C(F)(F)F)c1)C1CC(c2cccc(F)c2)=NO1 (stereo not given),6.39% (inactive)
11,CCOC(=O)C1=C(CNC2CCCCC2)NC(=O)NC1c1cc(C)ccc1C (stereo not given),-10.1% (inactive)
12,Cc1cn(C2CC(O)C(CO)O2)c(=O)n(CCCc2ccccc2)c1=O (stereo not given),-0.23% (inactive)
13,Cc1ccn2c(=O)nc(SCC(=O)NCc3ccc4c(c3)OCO4)nc2c1,-12.4% (inactive)
14,COCc1c(C(=O)OCc2c(C)noc2C)oc2ccccc12,-5.34% (inactive)
15,O=C(NNC(=O)c1cc(S(=O)(=O)N2CCCCC2)ccc1Cl)c1ccccc1O,8.97% (inactive)
16,CCCCNC(=O)OC(C)CNC(=O)OC (stereo not given),-6.1% (inactive)
17,COc1cccc(NC(=O)[C@H](Cc2c[nH]c3ccccc23)NC(=O)[C@@H]2Cc3ccccc3CN2)c1,4.49% (inactive)
18,Cc1cc(C)cc(C(=O)NC(=S)Nc2ccc3[nH]c(=O)[nH]c3c2)c1,-14% (inactive)
19,COc1ccc(Cc2n[nH]c(=S)n2NC(=O)Nc2ccc(C)cc2)cc1,-2.45% (inactive)
20,O=C(ON=C1CCN(S(=O)(=O)c2ccccc2)CC1)c1ccc(Cl)cc1,86.6% (active)
21,O=S(=O)(c1ccc(NC(=S)NN=C(C2CC2)C2CC2)cc1)N1CCOCC1,8.93% (inactive)
